The target of the assay is Torsin-1A-interacting protein 1 (Homo sapiens) (UniProt Q5JTV8). Put plainly: compound microarray binding of lysate hLAP1 – cell lysate, small-molecule microarray, COS7 lysate, 635/667 nm fluorescence, primary screen (AID 1116). The note with it: 635 nm fluorescence, higher = more signal.
Torsin-1A-interacting protein 1 (Homo sapiens), sequence (Q5JTV8 whole entry, looked up): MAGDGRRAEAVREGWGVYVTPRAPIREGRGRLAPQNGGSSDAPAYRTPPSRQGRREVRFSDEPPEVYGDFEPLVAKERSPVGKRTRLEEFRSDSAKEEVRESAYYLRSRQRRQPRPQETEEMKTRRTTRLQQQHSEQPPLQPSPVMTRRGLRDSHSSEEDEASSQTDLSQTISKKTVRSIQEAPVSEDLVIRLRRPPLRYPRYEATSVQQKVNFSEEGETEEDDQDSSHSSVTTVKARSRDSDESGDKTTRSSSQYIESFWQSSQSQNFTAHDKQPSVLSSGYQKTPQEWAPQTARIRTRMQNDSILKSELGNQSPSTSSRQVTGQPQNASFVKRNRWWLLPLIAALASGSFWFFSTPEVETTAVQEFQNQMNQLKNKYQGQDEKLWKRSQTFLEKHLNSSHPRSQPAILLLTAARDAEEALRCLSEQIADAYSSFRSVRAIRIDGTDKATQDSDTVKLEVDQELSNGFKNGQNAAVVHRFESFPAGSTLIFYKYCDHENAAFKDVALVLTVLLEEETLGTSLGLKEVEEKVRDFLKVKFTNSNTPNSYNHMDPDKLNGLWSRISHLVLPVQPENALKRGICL
The molecule `CO[C@H]1COC(=O)CC=C[C@H](C)[C@H](OC)COC(=O)[C@@H](C)NC(=O)CC=C[C@@H]1C` gave a composite z-score of 0.229.
Take `C#CCCCON=C1C[C@@H](O)[C@@H](O)[C@@H]2[C@@H]3C(=O)N([C@@H](C)c4ccccc4)C(=O)[C@@H]3CC[C@@H]12`: the composite z-score is -0.512.
As for `C=CC[C@@H]1C=C[C@H](ON=C(C)CCN2CCCc3nc(C)c(C)cc32)[C@@H](CO)O1`, the figure is 1.83; as for `CCOC(=O)[C@H](CC(C)C)NC(=O)CCC1CC(OC(=O)NCCc2ccc(F)cc2)CC2(CCCC(COC(=O)NCCOC)O2)O1` (stereo partly specified), 0.461.
As for `CC(CCC(=O)OC[C@H]1O[C@H](C#Cc2ccccc2)C=C[C@@H]1Oc1ccc(C)cc1)=NOC[C@@H](C)[C@H](OCc1ccccc1)C(C)C`, the composite z-score is -0.746.
`COc1ccc(O[C@H]2C=C[C@@H](c3ccccc3)O[C@@H]2CO)cc1` displayed a composite z-score of 0.171.
To `CCOC(=O)CCN1C(=O)[C@H]2[C@H]3[C@H](O)[C@H](O)CC(=NOCC(C)C)[C@@H]3CC[C@H]2C1=O` belongs -0.202; to `CO[C@H]1COC(=O)[C@H](CCSC)NC(=O)CC=C[C@@H](C)[C@H](OC)COC(=O)[C@@H](OCc2ccccc2)C=C[C@@H]1C`, 0.0829.
On to `CC(CCC(=O)OC[C@H]1O[C@H](C#Cc2ccccc2)C=C[C@@H]1Oc1ccc(C)cc1)=NO[C@@H](C)c1cc(-c2c(C)cc(C)cc2C)no1`, for which the composite z-score was found to be 0.328.
As for `CC(C)[C@@H](OCc1ccccc1)[C@H](C)C=NO[C@H](C)c1cn([C@@H]2COC[C@H]2O)nn1`, the figure is 0.296; as for `CCOC(=O)CCN1C(=O)[C@H]2[C@H]3[C@H](O)[C@H](O)CC(=O)[C@@H]3CC[C@H]2C1=O`, 0.597.

Source of the values: PubChem BioAssay.
